Assay results taken from the supplement of paper PMC7858590.
“And” between values parts separate entries of the source, which are not always exact repeats. Equal values may be shown once. ± gives the standard deviation of the averaged measurements. The full ranking holds about 3,800 compounds; the median of “cell shape (eccentricity) Z-score vs DMSO control” is about 1.1, and the lowest 2% start at about -4.7. What follows is part of a selection rich in the lowest values, with near analogues and random picks from the rest.

Each compound was assayed on human monocyte-derived macrophages (M0) (assay: cell shape (eccentricity) Z-score vs DMSO control; higher = more elongated, M2-like morphology). Conditions: 20 µM; 24 h; macrophage state: M0 (M-CSF).
Procedure: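 Primary human monocyte-derived macrophages (M-CSF differentiated, pooled from 4 donors, 5000 cells/well in 384-well plates) were treated with each compound at 20 uM for 24 h, then fixed and stained with phalloidin/DAPI and imaged on an Opera Phenix (6 fields, about 1000 cells/well). Cell eccentricity was measured with CellProfiler, and a Z-score (t-test) was computed against 4 DMSO control wells in the same row. Negative values mean round (M1-like) cells and positive values mean elongated (M2-like) cells; the paper's hit cutoffs are Z <= -4 (M1) and Z >= 6 (M2). Scale: negative = round, M1-like.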

| Structure (SMILES) | cell shape (Z-score) |
| --- | --- |
| CCC[C@H](NC(=O)/C(C#N)=C/c1cccc(Br)n1)c1ccccc1 | -4.73 |
| C[C@@](Cc1ccc(O)c(O)c1)(NN)C(=O)O | 1.55 |
| CNc1cc(NS(=O)(=O)c2ccc(N)cc2)nc(NC)n1 | 3.31 |
| CC1OC(O[C@H]2CC[C@@]3(C)C(CC[C@]4(C)C3CC=C3C5CC(C)(C)CC[C@]5(C(=O)OC5OC(CO)C(OC6OC(CO)C(O)C(O)C6O)C(O)C5O)CC[C@]34C)C2(C)C)C(O)C(O)C1OC1OCC(O)(COC2OCC(O)C(OC3OCC(OC4OCC(O)(CO)C4O)C(O)C3O)C2O)C1O (some centres undefined) | 0.323 |
| CCOC(=O)C1=C(C)NC(C)=C(C(=O)OC)C1c1cccc([N+](=O)[O-])c1 (centres undefined) | 1.64 |
| CC[N+](C)(CC)CC(=O)Nc1c(C)cccc1C | -0.632 |
| CCCCCCCCc1ccc(CCC(N)(CO)CO)cc1 | -5.98 ± 2.9 |
| CC1OC(OC2C(CO)OC(OC(=O)[C@]34CCC(C)(C)CC3C3=CCC5[C@@]6(C)CC[C@H](OC7OC(C)C(OC8OCC(O)(COC9OCC(O)C(OC%10OCC(OC%11OCC(O)(CO)C%11O)C(O)C%10O)C9O)C8O)C(O)C7O)C(C)(C)C6CC[C@@]5(C)[C@]3(C)CC4)C(O)C2O)C(O)C(O)C1O (some centres undefined) | 2.74 |
| CC1OC(OC2C(O)C(CO)OC(O[C@H]3CC[C@@]4(C)C(CC[C@]5(C)C4CC=C4C6CC(C)(C)CC[C@]6(C(=O)OC6OCC(OC7OCC(O)C(O)C7O)C(O)C6O)CC[C@]45C)C3(C)C)C2O)C(O)C(OC2OCC(O)(CO)C2O)C1O (some centres undefined) | -0.504 |
| CCCCCCCNS(=O)(=O)c1cccc2c(Cl)cccc12 | 0.986 |
| COc1ccc(C(=C2C(=O)Nc3ccccc32)c2ccc(OC)cc2)cc1 | 1.61 |
| OCc1ccc(-c2ccc(-c3ccc(CO)s3)o2)s1 | -3.3 and -5.19 |
| CCC(C)n1ncn(-c2ccc(N3CCN(c4ccc(OC[C@H]5CO[C@](Cn6cncn6)(c6ccc(Cl)cc6Cl)O5)cc4)CC3)cc2)c1=O (some centres undefined) | 0.541 |
| Nc1ccccc1NC(=O)c1ccc(CNc2nccc(-c3cccnc3)n2)cc1 | -11.8 |
| C[C@@H]1O[C@@H](O[C@@H]2[C@@H](O)[C@H](O[C@@H]3[C@@H](O)[C@@H](O)[C@H](O[C@H]4[C@H](OC(=O)[C@]56CCC(C)(C)C[C@H]5C5=CCC7[C@@]8(C)C[C@H](O)[C@H](O[C@@H]9O[C@H](C(=O)O)[C@@H](O)[C@H](O)[C@H]9O)[C@@](C)(CO)C8[C@H](O)C[C@@]7(C)[C@]5(C)C[C@H]6O)OC[C@H](O)[C@@H]4O)O[C@H]3C)OC[C@H]2O)[C@H](O)[C@H](O)[C@H]1O (some centres undefined) | 0.295 |
| CC(O)CCCc1cc(O)cc(O[C@@H]2O[C@H](CO)[C@@H](O)[C@H](O)[C@H]2O)c1 (some centres undefined) | 0.302 |
| CCn1cc(C(=O)O)c(=O)c2cc(F)c(N3CCNCC3)nc21 | -1.1 |
| CC(=O)OCC(Cc1ccccc1)NC(=O)C(Cc1ccccc1)NC(=O)c1ccccc1 (centres undefined) | 0.368 |
| CC(=O)O[C@@H]1CC2C(C)(C)C(=O)C3OC3[C@]2(C)C2CC[C@@]3(C)[C@H](c4ccoc4)OC(=O)C4OC43[C@@]21C (some centres undefined) | -1.17 |
| CC(=O)O[C@H]1C[C@@H](O)C(C)(C)C2C[C@@H](OC(C)=O)[C@]3(C)C(CC[C@@]4(C)[C@H](c5ccoc5)OC(=O)C5OC543)[C@]21C (some centres undefined) | -2.78 |

| Structure (SMILES) | cell shape (Z-score) |
| --- | --- |
| COc1cc2c(c(OC)c1OC)C[C@H]1COC(=O)[C@@H]1Cc1c-2cc(OC)c(OC)c1OC | -9.6 |
| CCCCCCCCc1ccc(-c2ccc(C(=O)O)cc2)cc1 | 7.84 |
| C[C@H](CCC(=O)NCC(=O)O)[C@H]1CCC2C3C(C[C@H](O)[C@@]21C)[C@@]1(C)CC[C@@H](O)CC1C[C@H]3O (some centres undefined) | 1.5 |
| CC(C)NC(=N)NC(=N)Nc1ccc(Cl)cc1 | 0.874 |
| CC(=O)NC(C(=O)O[C@H]1CCC(C)(C)[C@@H]2CC=C3C(=O)OCC3(O)[C@@]12C)C(C)C (some centres undefined) | 0.522 ± 0.68 |
| COc1cc(O)c(C(=O)c2c(O)cc(C)cc2O)c(C(=O)O)c1 | 1.14 ± 0.29 |
| O=C(O)/C=C/c1ccccc1O[C@@H]1O[C@H](CO)[C@@H](O)[C@H](O)[C@H]1O | 1.56 |
| Cc1c(OCC(F)(F)F)ccnc1CS(=O)c1nc2ccccc2[nH]1 (centres undefined) | 3.11 |
| COc1ccc(/C=C/C(=O)c2cc(O)ccc2O)cc1 | 2.34 |
| O=C(/C=C/c1ccccc1)CC(O)CCc1ccccc1 (centres undefined) | -0.2 |
| C=C1C(=O)O[C@H]2[C@H]1CC/C(C)=C/CC[C@@]1(C)O[C@@H]21 | -3.88 |
| C=C1[C@@H](C2=CC(=O)OC2)CC[C@@]2(O)[C@@H]1CC1[C@H]2CC[C@@H]2C[C@@H](O[C@H]3O[C@@H](C)[C@@H](O[C@@H]4O[C@H](CO[C@@H]5O[C@H](CO)[C@@H](O)[C@H](O)[C@H]5O)[C@@H](O)[C@H](O)[C@H]4O)[C@H](OC)[C@H]3O)CC[C@]12C (some centres undefined) | -4.99 |
| C/C(=C\Cc1c(O[C@@H]2O[C@H](CO)[C@@H](O)[C@H](O)[C@H]2O)ccc2ccc(=O)oc12)CO | 0.962 ± 0.97 |
| CN1CCN(CCOc2cc(OC3CCOCC3)c3c(Nc4c(Cl)ccc5c4OCO5)ncnc3c2)CC1 | 5.59 |
| COc1ccc2c(c1OC)OC[C@@H](c1ccc(OC)c(OC)c1OC)C2 | 2.19 |
| CC(=O)N[C@H]1[C@H](O[C@H]2CC[C@@]3(C)C(CC[C@]4(C)C3CC=C3[C@@H]5CC(C)(C)CC[C@]5(C(=O)OC5OCC(O)C(O)C5O)C(O)C[C@]34C)C2(C)C)O[C@H](COC2OCC(O)C(OC3OCC(O)C(O)C3O)C2O)[C@@H](O[C@@H]2O[C@@H](C)[C@H](O)[C@@H](O)[C@H]2O[C@@H]2O[C@@H](C)[C@H](O)[C@@H](O)[C@H]2O)[C@@H]1O (some centres undefined) | -2.27 ± 4.4 |
| Nc1ncnc2c1c(-c1cccc(OCc3ccccc3)c1)cn2[C@H]1C[C@H](CN2CCCC2)C1 | 6.27 |
| CC(=O)Nc1ccc(C(=O)Nc2ccccc2N)cc1 | -3.16 ± 2.7 |
| Cc1cc(C)c(CNC(=O)c2cc(-c3ccc(N4CCNCC4)nc3)cc3c2cnn3C(C)C)c(=O)[nH]1 | 3.48 |
| C[C@@H]1O[C@@H](O[C@H]2[C@H](OC(=O)[C@]34CCC(C)(C)C[C@H]3C3=CCC5[C@@]6(C)C[C@H](O)[C@H](O[C@@H]7O[C@H](CO)[C@@H](O)[C@H](O)[C@H]7O)[C@@](C)(CO)C6[C@H](O)C[C@@]5(C)[C@]3(C)CC4)OC[C@H](O)[C@@H]2O)[C@H](O)[C@H](O)[C@H]1O[C@@H]1OC[C@@H](O)[C@H](O[C@@H]2OC[C@](O)(CO)[C@H]2O)[C@H]1O (some centres undefined) | -6.49 |

| Structure (SMILES) | cell shape (Z-score) |
| --- | --- |
| C[C@@H]1O[C@@H](O[C@@H]2[C@@H](O)[C@H](O[C@@H]3[C@@H](O)[C@@H](O)[C@H](O[C@H]4[C@H](OC(=O)[C@]56CCC(C)(C)C[C@H]5C5=CCC7[C@@]8(C)C[C@H](O)[C@H](O[C@@H]9O[C@H](C(=O)O)[C@@H](O)[C@H](O)[C@H]9O)[C@@](C)(CO)C8[C@H](O)C[C@@]7(C)[C@]5(C)C[C@H]6O)O[C@@H](CO)[C@@H]4O)O[C@H]3C)OC[C@H]2O)[C@H](O)[C@H](O)[C@H]1O (some centres undefined) | -6.05 |
| O=C(NOCC(O)CO)c1cc(Br)c(F)c(F)c1Nc1ccc(I)cc1F (centres undefined) | -0.375 |
| C[C@@H]1O[C@@H](Oc2ccc(-c3coc4cc(O[C@@H]5O[C@@H](C)[C@H](O)[C@@H](O)[C@H]5O)cc(O)c4c3=O)cc2)[C@H](O)[C@H](O)[C@H]1O | -0.632 |
| C[C@@H]1CN(CC(=O)Nc2ccc3c(c2)Cc2cccc(-c4cc(=O)cc(N5CCOCC5)o4)c2S3)C[C@H](C)O1 | 4.22 |
| C=C1C(=O)O[C@H]2C1CCC(C)=C1C(=O)C=C(C)[C@@H]12 (some centres undefined) | -3.7 |
| Cc1noc(NS(=O)(=O)c2ccc(N)cc2)c1C | 2.76 |
| COc1cc(C)c2c(=O)cc(-c3ccccc3)oc2c1 | 1.41 |
| Cc1ccc(O)c(N=Nc2ccccc2)n1 | -7.89 |
| C=C1C(=O)O[C@@H]2/C=C(\C)CC/C=C(\C)CC[C@@H]12 | -1.08 |
| CCN(CC)CCOc1ccc2c(c1)C(=O)c1cc(OCCN(CC)CC)ccc1-2 | 11.9 |
| CC(Nc1nc(N2CCCC2)nc2ccccc12)c1ccccc1 (centres undefined) | -7.72 |
| COC(=O)Nc1nc2cc(C(=O)C3CC3)ccc2[nH]1 | -3.64 |
| OCC(O)CN1CCN(c2ccccc2)CC1 (centres undefined) | 2.29 |
| CCCCCC1C(=O)O/C(=C\C(=O)O)C1=O (centres undefined) | -1.15 |
| C=C1CCC[C@]2(C)CC[C@@](O)(C(=C)C(=O)O)C[C@@H]12 | -0.504 |
| C=C[C@@](C)(O)CCC1C(=C)CCC2[C@@](C)(CO)CCC[C@]12C (some centres undefined) | 4.09 |
| CC1(C)CC[C@]2(C(=O)O[C@@H]3O[C@H](CO[C@@H]4O[C@H](CO)[C@@H](O)[C@H](O)[C@H]4O)[C@@H](O)[C@H](O[C@@H]4O[C@H](CO)[C@@H](O)[C@H](O)[C@H]4O)[C@H]3O)CC[C@]3(C)C(=CCC4[C@@]5(C)CC[C@H](O)[C@@](C)(C(=O)O)C5CC[C@]43C)C2C1 (some centres undefined) | 1.07 |
| CNCCC(Oc1ccc(C(F)(F)F)cc1)c1ccccc1 (centres undefined) | -4.88 |
| CC(C)(C)CC(C)(C)c1ccc(O)c(-n2nc3ccccc3n2)c1 | -0.381 |
